This passage reports Potency results from PubChem BioAssay (NCATS).

Results filed as inconclusive are left out. Entries that show only a call come without a potency. Active and inactive are the calls of the source. The call rests on the fitted dose curve; in most records, active means well fitted inhibition curve with a large enough effect; inconclusive means small, poorly fitted or top-dose-only effect; inactive means no such curve, though single readings can be large or run the other way.

The test has as its target Retinal dehydrogenase 2 (Homo sapiens) (UniProt O94788). Kind of test: qHTS for Inhibitors of the Aldehyde Dehydrogenase Family (ALDH1A2) Confirmation screens (AID 2061314). Further: nearly all actives have a fitted effect of over 65% in size. The settings on record: ALDH1A2 enzyme inhibition qHTS confirmation; series mostly up to 45.9 µM. (In general: In qHTS, concentration-response curves come from the screen itself.)
`Cc1cccn2c(=O)c3cc(C#N)c(=O)n(-c4nnc(SCc5ccc(Cl)cc5)s4)c3nc12`: the Potency result was “inactive”.
With `COCCn1c(SCc2ccccc2F)nc2c([nH]c3ccccc32)c1=O`, the Potency entry is “inactive”.
For the compound `COC(=O)c1ccccc1NC(=O)CSc1nc(-c2ccccc2)cc(C(F)(F)F)n1`, the Potency result is “inactive”.
On to `CCOc1ccccc1NC(=O)CN(C)S(=O)(=O)c1ccc(C(=O)N2CCOCC2)s1`, for which the Potency result is “inactive”.
`O=c1c2cn[nH]c2nc(SCc2cccc(Br)c2)n1-c1ccc(Cl)cc1`: the Potency result was “inactive”.
For the compound `CCCCOc1ccc(C(=O)N(Cc2ccc(N(C)C)cc2)Cc2ccco2)cc1`, the Potency entry was “inactive”.
As to `Cn1nc(C(=O)N2CCOCCNC(=O)CC2)c2ccccc21`, the Potency result was “inactive”.
In the case of `COc1ccc(NC(=O)CN2C(=O)COc3ccc(S(=O)(=O)N4CCOCC4)cc32)cc1`, the Potency result was “inactive”.
`CN(CC1(CO)CC1)c1nccc(CCC(F)(F)F)n1`: the Potency result was “inactive”.
Regarding `Cc1ccc(-n2c(SCc3ccccc3C)nc3[nH]ncc3c2=O)cc1C`, the Potency entry is “inactive”.
Take `COc1cccc(-c2nnc(-c3ccccc3NC(=O)c3cccc(C(F)(F)F)c3)o2)c1`: the Potency result was “inactive”.
The entry for `CCn1cc(C(=O)N(C)c2cc(C)ccc2C)c2cc(OC)c(OC)cc2c1=O` is “inactive”; for `CC(C)CN1C(=O)CO[C@H](c2ccc(NS(=O)(=O)c3cccc(F)c3)cc2)[C@H]1CO` it is “inactive”.
On to `Cn1c(=O)n([C@H]2CCCN(C(=O)c3cccnc3)C2)c2ncccc21`, for which the Potency result is “inactive”.
Consider `COc1cc(C(=O)NCC(c2ccco2)S(=O)(=O)c2ccccc2)cc(OC)c1OC` (stereo not given), for which the Potency entry is “inactive”.
The entry for `O=S(=O)(Nc1ccc(OC(F)(F)F)cc1)c1ccc(N2CCCCS2(=O)=O)cc1` is “inactive”; for `Cc1ccc2cccc(NC(=O)COc3ccccc3[N+](=O)[O-])c2n1` it is “inactive”.
On to `COC(=O)c1cc(C)nc2c1c(=O)nc(SCc1ccccc1Cl)n2C1CC1`, for which the Potency result was “inactive”.
For the compound `COc1cc(-c2noc(-c3ccc(NC4CCCCC4)c([N+](=O)[O-])c3)n2)cc(OC)c1OC`, the Potency entry is “inactive”.
Take `COc1ccc(NS(=O)(=O)c2ccc3[nH]c(=O)ccc3c2)cc1OC`: the Potency result was “inactive”.
With `O=C(O)C1(Oc2ccc(Cl)cc2)CCN(c2cnccn2)CC1`, the Potency entry was “inactive”.
Take `CCc1nn2c(=O)c(S(=O)(=O)Nc3ccc(Br)cc3F)c(C)nc2s1`: the Potency entry was “inactive”.
The entry for `Cc1ccccc1NC(=O)CSc1nc2ccccc2c2nc(CCn3cncc3C)nn12` is “inactive”; for `CCOc1ccc(-c2cc(C(=O)NC(C)c3ccccc3)c3ccccc3n2)cc1` (stereo not given) it is “inactive”.
Turning to `CCN(CC)CCNC(=O)CN1C(=O)COc2ccc(S(=O)(=O)N3CCOCC3)cc21`, the Potency result is “inactive”.
As to `COc1cccc(-c2cccc(C(=O)N3CCN([S+](=O)([O-])c4ccccc4)CC3)c2)c1`, the Potency entry was “inactive”.
Under `Cc1ccc(S(=O)(=O)N2CCCC(Cn3cnc4cccnc43)C2)cc1C` (stereo not given) stands “inactive”; under `COc1ccc(S(=O)(=O)N2CCCCC2)cc1C(=O)Nc1cccc(C(F)(F)F)c1`, “inactive”; under `Cc1ccc(S(=O)(=O)N2CCC(C(=O)Nc3ccc(Oc4ccccc4)cc3)CC2)cc1`, “inactive”.
Consider `COc1ccc(NC(=O)c2ccco2)cc1NC(=O)c1ccccc1[N+](=O)[O-]`, for which the Potency entry was “inactive”.
As for `Cc1ccc(Cc2nc3ccccc3nc2SCC(=O)Nc2cccc(C(F)(F)F)c2)cc1`, the Potency entry was “inactive”.
Take `Cc1cccc(-c2nc3c(cnn3-c3ccccc3)c(=O)n2-c2ccc(Cl)cc2)c1`: the Potency entry was “inactive”.
In the case of `CCc1cnc2c(c1SCc1ccccc1C)c(=O)n(C)c(=O)n2C`, the Potency entry was “inactive”.
Turning to `CCc1nn(-c2ccccc2)c(Oc2cccc(C)c2)c1CCC(=O)N1CCOCC1`, the Potency entry was “inactive”.
The entry for `COc1cc2nc(NC(=O)c3ccc(S(=O)(=O)N4CCOCC4)cc3)sc2cc1OC` is “inactive”.
Take `CCOc1ccc(C(=O)Nc2ccc(NC(=O)c3ccccc3)cc2)cc1Br`: the Potency result was “inactive”.
The entry for `CCCc1cnc2c(c1SCC(=O)N(C)c1ccccc1)c(=O)n(C)c(=O)n2C` is “inactive”.
Turning to `CCc1nn2c(=O)c(S(=O)(=O)Nc3ccc(C(C)C)cc3)c(C)nc2s1`, the Potency result is “inactive”.
In the case of `CC(C)OCCCNC(=O)CN1C(=O)COc2ccc(S(=O)(=O)N3CCOCC3)cc21`, the Potency result was “inactive”.
In the case of `CCc1ccc(C(=O)c2cnc3ccc(C)cc3c2S(=O)(=O)c2ccc(OC)cc2)cc1`, the Potency entry is “inactive”.
